GRIN3A LBD mod: binders of NR3A ligand-binding domain, primary screen, biophysical, differential scanning fluorimetry, uHTS | Glutamate receptor ionotropic, NMDA 3A (GRIN3A) ligand-binding domain | NR3A LBD differential scanning fluorimetry, Tm shift; 0% = protein alone, 100% = glycine-bound protein | Tm shift relative to glycine control, % at 25 µM | 340,000 compounds, 2.5% hits | AID 1259313, 2017;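 active = melting temperature shift of at least 10% of the positive control shift, at one fixed dose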
esBAF inh: Bmi1 luciferase reporter increase in mESCs, primary screen, esBAF inhibitor project, mouse ES cells, Bmi1 luciferase knock-in, single point; reporter increase, % at 12.5 µM; 24 h; 100% = twice the neutral-well signal; AID 602393, 2012; 350,000 compounds, 2% hits; in the data active = activation above about 40%;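 note: 0% = median of the plate's neutral control wells and 100% = double that signal; a rise in the Bmi1 reporter signal indicates esBAF inhibition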
NadD inh: inhibitors of S. aureus NadD, primary screen, biochemical, colorimetric, uHTS; Nicotinate-nucleotide adenylyltransferase NadD (Staphylococcus aureus N315); purified NadD enzyme, colorimetric absorbance read-out; inhibition, % at 20 µM; 360,000 compounds, 0.78% hits; in the data active = inhibition above about 26%
SMARCA2 activ: SMARCA2 (BRM) function activators, primary screen, cell-based, luminescence, high throughput; MG213 cells, MMTV-luciferase reporter, dexamethasone, overnight; activation, % at 9.1 µM; 370,000 compounds, 1% hits; AID 652017, 2013; in the data active = activation above about 7.8%;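 note: 0% = vehicle wells and 100% = reference activator wells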
Vif imaging: HIV Vif self-association inhibitors, primary screen, imaging, HEK293T, single point. 340,000 compounds, 0.35% hits. AID 602346, 2012. inhibition, % at 7.49 µM. HEK293T cells, Vif self-association by quenched fluorescence, 24 h; in the data active = inhibition above about 50%, passing the limit was not always enough
SKN-1 inh: suppressors of acrylamide-induced Pgst-4::GFP reporter in worms, primary screen, SKN-1 inhibitor project, whole organism, uHTS, GFP/RFP fluorescence ratio, strain VP596; C. elegans VP596 Pgst-4::GFP/RFP ratio, 24 h; inhibition, % at 21.8 µM; 360,000 compounds, 0.49% hits;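 active = interference check ratio from 0.5 to 1.5 plus GFP to RFP signal ratio inhibition reaching or exceeding a fixed threshold, cut at about 30% in these data, passing the limit was not always enough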
An asterisk follows results filed as active. Rows were chosen to be rich in hits. Some 5.2% of all compounds tested hit in one or more screens of this group.

Screening O=C(CSc1nccn(-c2ccc3c(c2)OCCO3)c1=O)Nc1ccccc1 returned GRIN3A LBD mod 1, esBAF inh 49*, NadD inh -7, SMARCA2 activ 1, Vif imaging 4 and SKN-1 inh -16.
Screening CN(C)Cc1cn(CC[C@@H]2CC[C@@H](NC(=O)Nc3ccccc3F)[C@H](CO)O2)nn1 returned esBAF inh -6.
`CCn1c(SCC(=O)c2ccc(Cl)cc2)nnc1-c1ccoc1C` gave GRIN3A LBD mod 2, esBAF inh 9, NadD inh 14, SMARCA2 activ -2, Vif imaging -5 and SKN-1 inh 1.
Screening C[C@@H]1CN([C@@H](C)CO)C(=O)c2cc(NC(=O)Cc3ccccc3)ccc2O[C@@H](C)CCCCO[C@@H]1CN(C)C(=O)NC1CCCCC1 returned esBAF inh -3.
C/C(CCc1oc2ccc(Cl)cc2c1-c1ccc(C)o1)=N\O was read as GRIN3A LBD mod 0, esBAF inh -8, NadD inh 3, SMARCA2 activ -5, Vif imaging -7 and SKN-1 inh -2.
Screening O=C(Nc1nc2ccc(S(=O)(=O)N3CCCC3)cc2s1)c1cccs1 returned GRIN3A LBD mod -10, esBAF inh 18, NadD inh 1, SMARCA2 activ 4, Vif imaging 6 and SKN-1 inh 13.
`Clc1ccc(OCCCc2nc(-c3ccncc3)no2)c(Cl)c1` gave GRIN3A LBD mod -3, esBAF inh -4, NadD inh -3, SMARCA2 activ -4, Vif imaging 14 and SKN-1 inh 43*.
For CO[C@@H](CN(C)Cc1cc(F)ccc1F)[C@@H](C)CN(C(=O)Nc1ccc(C(F)(F)F)cc1)[C@@H](C)CO the results were esBAF inh 0.
For COc1ccccc1S(=O)(=O)N1CC[C@@H]2[C@H]1c1cc(-c3cccc(C#N)c3)ccc1N(C)[C@H]2CO the results were esBAF inh -2.
`Cc1ccc(-c2cc(C(=O)NNC(=O)c3csc(N4CCOCC4)n3)c3ccccc3n2)cc1` gave GRIN3A LBD mod -6, esBAF inh 8, NadD inh 15, SMARCA2 activ 0, Vif imaging 2 and SKN-1 inh -19.
CCCCCOc1ccc(CN2CCOCC2)cc1Cl was read as GRIN3A LBD mod 0, esBAF inh 50*, NadD inh -2, SMARCA2 activ 2, Vif imaging -4 and SKN-1 inh 17.
CCN1CCN(C2=C(NS(=O)(=O)c3ccc(NC(C)=O)cc3)C(=O)c3ccccc3C2=O)CC1 was read as GRIN3A LBD mod 15*, esBAF inh 3, NadD inh 4, SMARCA2 activ -2, Vif imaging -1 and SKN-1 inh 17.
Screening CC(=O)c1cnc(-c2ccccn2)s1 returned GRIN3A LBD mod 1, NadD inh -8, SMARCA2 activ -1, Vif imaging -2 and SKN-1 inh -4.
O=C(c1ccccc1)N1CCC(c2nc(-c3ccc(S(=O)(=O)N4CCOCC4)cc3)no2)CC1 was read as GRIN3A LBD mod -1, esBAF inh 2, NadD inh 0, SMARCA2 activ -9, Vif imaging -13 and SKN-1 inh -6.
Screening CO[C@H]1CN(C)C(=O)c2cccc(C#N)c2OC[C@@H]2O[C@H](CC[C@H]2OC)CCN(C)C(=O)[C@@H]1C returned esBAF inh -3.
Screening Oc1ccc2c(c1)oc1cc(O)ccc12 returned GRIN3A LBD mod 18*, esBAF inh 16, NadD inh -5, SMARCA2 activ 0 and SKN-1 inh 3.
OC(c1ccc(F)cc1)c1nc(-c2ccncc2)cs1 (stereo unspecified) was read as esBAF inh -10, NadD inh -2, SMARCA2 activ -8, Vif imaging -5 and SKN-1 inh -12.
`Cn1cccc1/C=N/NC(=O)c1cccs1` gave GRIN3A LBD mod -1, esBAF inh 37, NadD inh 2, SMARCA2 activ 5, Vif imaging 15 and SKN-1 inh 13.
Screening CCN1CC=C2C(C#N)=C(N)C(C#N)(C#N)[C@H](c3cccc(OC)c3OC)[C@H]2C1 returned GRIN3A LBD mod 2, NadD inh 12, SMARCA2 activ -2, Vif imaging 3 and SKN-1 inh 15.
Nc1nonc1-n1nnc(C(=O)N/N=C/c2ccccc2F)c1-c1cccs1 was read as GRIN3A LBD mod -7, esBAF inh 1, NadD inh 4, SMARCA2 activ -3, Vif imaging -5 and SKN-1 inh -8.
Screening Cc1noc(C)c1NC(=O)Nc1ccc2c(c1)CC(=O)N([C@@H](C)CO)C[C@H](C)[C@H](CN(C)Cc1ccc(-c3ccccc3)cc1)O2 returned esBAF inh -1.
Cc1noc(C)c1NC(=O)N(C)C[C@@H]1Oc2ncc(C#CC3CCCC3)cc2C(=O)N([C@H](C)CO)C[C@@H]1C was read as esBAF inh -2.
`Cc1ccc(CNC(=O)COc2ccc(S(=O)(=O)N3CCOCC3)cc2)cc1` gave GRIN3A LBD mod 10*, NadD inh -10, SMARCA2 activ -2, Vif imaging 6 and SKN-1 inh 26.
`C[n+]1c(-c2ccccc2)cc2c(=Cc3ccc([N+](=O)[O-])cc3)c3ccccc3n21` gave GRIN3A LBD mod 14*, NadD inh 11, SMARCA2 activ -2, Vif imaging -9 and SKN-1 inh -7.
COc1ccc(-c2nc(SC)n(S(=O)(=O)c3ccccc3)n2)cc1 was read as GRIN3A LBD mod 3, esBAF inh 53*, NadD inh -8, SMARCA2 activ 2 and SKN-1 inh 4.
For Cc1cc(C)cc(N2C(=O)CC(c3ccccc3)CC2=O)c1 the results were GRIN3A LBD mod 17*, esBAF inh -2, NadD inh -3, SMARCA2 activ -3, Vif imaging 10 and SKN-1 inh 2.
Screening Cc1cc(C(=O)Nc2ccc(S(=O)(=O)N3CCOCC3)cc2)ccc1[N+](=O)[O-] returned GRIN3A LBD mod 30*, esBAF inh 10, NadD inh -7, SMARCA2 activ -1, Vif imaging 14 and SKN-1 inh 10.
`CC1(c2ccc(Cl)cc2)NC(=O)N(CC(=O)N2CCc3ccccc3C2)C1=O` (stereo unspecified) gave GRIN3A LBD mod 1, esBAF inh -7, NadD inh 2, SMARCA2 activ -1, Vif imaging 24 and SKN-1 inh -4.
Screening Cc1cccc2cc(CN(CC3CCCO3)C(=O)NC3CCCCC3)c(=O)[nH]c12 (stereo unspecified) returned GRIN3A LBD mod 2, esBAF inh -2, NadD inh 8, SMARCA2 activ -3, Vif imaging 68* and SKN-1 inh -7.
For O=C(NCc1ccccn1)c1ccc(Cl)cc1Cl the results were GRIN3A LBD mod -4, esBAF inh 52*, NadD inh -4, SMARCA2 activ 0 and SKN-1 inh 5.
